Compound activity deposited in PubChem by National Center for Advancing Translational Sciences (NCATS).
A selection: hits, their analogues and other compounds. The true share with any hit is near 3.8%.
ATXN2 expr inh: ATXN2 expression inhibition; HEK-293 ATXN2-luciferase reporter, luminescence, 24 h; Potency, µM (top dose mostly 57 µM), for inactives: top-dose activity change, negative = inhibition, actives largely listed as inhibitors; actives 0.72% (n = 360,000); also: % is scaled to controls: 0 for no effect and ±100 for the full control effect; nearly all actives have a fitted effect of over 55% in size
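qHTS (up to 57 uM final) was run with 24 h compound exposure of reporter cells at 37 °C. Each well was multiplexed: SteadyGlo luminescence measured ATXN2-luciferase expression after a fluorogenic Gly-Phe-AFC viability readout (25 uM final).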
Nrf2 block: blocks Nrf2 signaling; A549 ARE-Fluc reporter, luciferase luminescence, 18-24 h; actives 2.1% (n = 360,000); AID 504444; Potency, µM (top dose mostly 46 µM), for inactives: top-dose activity change, negative = inhibition, hits mostly inhibitors; also: % is scaled to controls: 0 for no effect and ±100 for the full control effect; nearly all actives have a fitted effect of over 60% in size
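Nrf2 activity is the BugLite luminescence, read 15 min after reagent at room temperature, following CellTiter-Fluor cytotoxicity readout (30 min, 37C). Compound titrations were applied for 18-24 h to 5000 A549 ARE_Fluc cells/well in 5% FBS OPTI-MEM.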
ATXN viability: viability counter-screen for ATXN expression inhibitors; S2 cells (HEK-293 line with an ATXN2-luciferase reporter) viability, CellTiter-Fluor protease fluorescence, 24 h; Potency, µM (series often up to 56.7 µM), hits mostly cytotoxic; actives 0.49% (n = 400,000); also: nearly all actives have a fitted effect of over 40% in size
TGFb inhibitor: blocks TGF-b signaling; HepG2 CAGA-GFP TGF-b/SMAD3 reporter, GFP fluorescence, 18 h; TGF-beta stimulated, 500 pg/mL final; Potency, µM (doses to about 46.1 µM), inactives show at the highest dose activity, negative = inhibition, usual class: inhibitors; actives 1.2% (n = 410,000); also: % is scaled to controls: 0 for no effect and ±100 for the full control effect; nearly all actives have a fitted effect of over 65% in size
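Inhibition of TGF-beta-driven CAGA-GFP reporter expression in HEPG2 cells is measured by cellular GFP fluorescence after 18 h stimulation with 500 pg/mL recombinant TGF-beta in 1% FBS medium at 37 degrees C.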
HepG2 viability: kills HepG2 cells in TGF-b inhibitor counter-screen; HepG2 CAGA-GFP viability, ATP luminescence, 18 h; Potency, µM (series often up to 46.1 µM), for inactives: top-dose activity change, negative = cytotoxicity, most hits filed as cytotoxic; actives 0.76% (n = 410,000)
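HepG2 CAGA-GFP cells (1000/well, DMEM with 1% FBS) received compound, then TGF-beta at 500 pg/mL final, and were incubated 18 hours at 37 degrees C. Viability was read by CellTiter-Glo luminescence. Media-only wells were set as complete cell-killing and DMSO as no toxicity.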
A549 tox: kills or reduces viability of A549 cells in Nrf2 counter-screen. A549 ARE-Fluc cells, CellTiter-Fluor viability, 18-24 h. Potency, µM (titrated, usually from 46 µM), inactives show at the top dose activity change, negative = cytotoxicity, hits mostly inhibitors. actives 0.16% (n = 390,000); also: % is scaled to controls: 0 for no effect and ±100 for the full control effect
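Cytotoxicity counterscreen: CellTiter-Fluor fluorescence was measured in A549 ARE_Fluc cells after 18-24 h of compound exposure in a concentration series. The subsequent BugLite luminescent read reports ARE-luciferase activity.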
Active calls of the source: *; i = inactive; u = inconclusive; x = not tested or not shown; ! = a repeat was not active; [ ] = dose if it differs, or a comment. Calls follow the shape of the dose curve; as a rule, active = well fitted curve in the direction sought with a large enough effect; inconclusive = small, poorly fitted or top-dose-only effect, or another doubt; inactive = no such curve, though single readings can be large; an effect the other way counts as inactive or inconclusive. Potency is read from the fitted curve at half-maximal effect.

SMILES	ATXN2 expr inh	Nrf2 block	ATXN viability	TGFb inhibitor	HepG2 viability	A549 tox
Nc1ccc(S(=O)(=O)N2CCc3ccccc32)cc1	-14%	u	i	19%	-1%	-1%
CCCc1cc(N2CCN(c3cc(Cl)ccc3C)CC2)n2cnnc2n1	-8%	u	i	-20%	5%	u
COc1ccc(N2CCN(C(=O)c3ccc(NC(=O)C4=CSCCO4)cc3)CC2)cc1	x	-6%	i	-6%	9%	2%
Clc1ccc(Cc2ccccn2)cc1	2%	u	i	-9%	0%	1%
Cc1ccc(-n2nc(CO)c(C(=O)NCCCCc3ccccc3)n2)cc1	x	3%	x	-13%	2%	4%
CNc1ccc2ncc(-c3ccccc3NC(C)=O)n2n1	17%	x	i	-1%	3%	x
CCOc1ccc(N(CC(=O)N2CCC(Cc3ccccc3)CC2)S(C)(=O)=O)cc1	-35%	26µM*	i	-18%	-13%	-7%
Cc1ccc(NC(=O)c2ncn(CCCN3CCN(Cc4cccc5ccccc45)CC3)n2)cc1C	u	-10%	32µM*	u	-85%	u
Fc1ccccc1Nc1c2c(nc3ccccc13)CCC2	u	u	u	u	-39%	-10%
Cc1ccc(C(=O)NC(c2ccco2)c2cc(Cl)c3cccnc3c2O)cc1 (stereo not given)	x	u	x	x	x	-2%
Cc1nnc2n(-c3ccccc3)c(=O)c3c4c(sc3n12)COC(C(C)C)C4 (stereo not given)	4%	-7%	i	0%	-2%	7%
O=C1c2cc([N+](=O)[O-])cc3cc([N+](=O)[O-])cc(c23)C(=O)N1c1ccccn1	u	u	u	5.6µM*	2%	u
CC[n+]1c(/C=C/C=C/N(C(C)=O)c2ccccc2)sc2cc(OC)ccc21	20µM*	-11%	32µM*	168%	-37%	15µM*
CCCn1c2c(c(=N)c3c1CCC3)CCC2	-16%	7.3µM*	i	-23%	-4%	-17%
CCc1nc(N2CCN(C(=O)c3ccco3)CC2)c(C#N)c2c1COC(C)(C)C2	-17%	15µM*	i	-5%	-10%	-10%
COc1ccccc1NC(=O)C/C(C)=N/NC(=O)COc1c(Br)cc(Br)cc1OC	-30%	-7%	i	-29%	-26%	1%
COc1ccc(N(C(=O)c2snc(C(N)=O)c2N)C(C(=O)NCc2ccccc2)c2ccc(O)cc2)cc1 (stereo not given)	4%	11%	i	11%	-37%	-3%
CCOC(=O)C1CCCN(C(=O)c2ccc3c(c2)sc2nc(-c4cccc(OC)c4)cn23)C1 (stereo not given)	x	16µM*	x	u	-13%	-7%
COc1cccc(NC(=O)C2CCC(CNS(=O)(=O)c3ccc4c(c3)CC(C)N4C(C)=O)CC2)c1 (stereo not given)	-1%	21µM*	i	-25%	-28%	0%
CC1(C)CC(=O)C2=C(C1)NC(Nc1nc3ccccc3o1)=NC2c1ccccc1 (stereo not given)	x	4%	x	8%	6%	-3%
COc1cc(-c2cc(OC)c3c(C)oc(C)c3c(=O)c2)ccc1OC(=O)c1ccccc1C	x	u	x	0%	-19%	-5%
CN(C)S(=O)(=O)c1ccc2c(c1)nc(CCC(=O)NCc1ccc(Cl)cc1)n2C	-21%	23µM*	i	1%	-7%	6%
COc1ccc(CCNC(=O)c2coc3ccccc3c2=O)cc1	-14%	13µM*	i	7%	-12%	-7%
N#Cc1ccc(CC(=O)c2ccccc2)[nH]c1=O	26%	u	i	25%	0%	-2%
CCCN1CCc2c(sc(NC(=O)Cc3ccc(F)cc3)c2C(N)=O)C1	1%	-1%	i	-2%	-15%	-12%
SMILES	ATXN2 expr inh	Nrf2 block	ATXN viability	TGFb inhibitor	HepG2 viability	A549 tox
O=C(Nc1ccccc1)N1CCN(c2nc(-c3ccccc3)ns2)CC1	u	23µM*	u	u	2%	-14%
NS(=O)(=O)c1ccc(CCNC(=S)Nc2ccccc2)cc1	2%	u	i	-16%	-17%	1%
O=C(NCCc1ccccn1)C1CC12CCN(C(=O)c1ccccc1Cl)CC2 (stereo not given)	x	x	i	x	x	x
O=C(CCS(=O)(=O)c1nc(-c2cccs2)cc(C(F)(F)F)n1)Nc1ccc(F)c(Cl)c1	x	-12%[9.27 µM]	x	20µM*	11µM*	u
CCOc1ccc(S(=O)(=O)N2CCN(C(=O)CCOc3ccccc3C)CC2)cc1	2%	16µM*	i	-6%	-5%	-16%
Cc1ccc(S(=O)(=O)CCC(=O)N2CCN(c3ccc([N+](=O)[O-])cc3)CC2)cc1	x	21µM*	i	-7%	-8%	-5%
Cc1ccc(C)c(Nc2nn3c(=O)c4ccc(C(=O)NCc5cccs5)cc4nc3s2)c1	x	x	x	5µM*	6.3µM*	u
COc1ccc(CCNc2nc(-c3ccncc3)cs2)cc1OC	-31%	-30%	i	u	-17%	7%
Fc1cccc(Cl)c1Cn1nnc2c(NCc3ccncc3)ncnc21	-25%	23µM*	i	-6%	-23%	-1%
O=C1NC[C@H](Cc2ccc(O)cc2)N(C[C@@H]2CCCN2C[C@H](Cc2ccccc2)N2C[C@H](Cc3ccc(O)cc3)N(CC3CCCCC3)C(=O)C2=O)C1=O	20%	x	i	x	x	x
CC(C)CCN1C(=O)c2ccc(C(=O)Nc3ccc(Br)cc3C(=O)O)cc2C1=O	x	6%	i	-1%	-15%	2%
CCOC(=O)C1=C(c2ccccc2)NC(SCC(=O)Nc2ccc(C)cc2)=C(C#N)C1c1ccco1 (stereo not given)	-13%	21µM*	i	u	-38%	-17%[1.84 µM]
CCc1nc2ccc(C(=O)N(CC)CCN(C)C)cn2c1N(C)C(=O)c1cccc(OC)c1	7%	x	i	-10%	-2%	x
O=C(Nc1ccc(F)cc1)c1cc(S(=O)(=O)Nc2ccc(F)cc2)cs1	-3%	18µM*	i	u	-63%	u
COc1cccc(NC(=O)c2ccc3c(c2)OCO3)c1	22%	u	i	-24%	-59%	0%
